An excerpt weighted towards active compounds, which were near 17% of everything screened.
ATXN viability: cell viability loss in ATXN counter-screen. AID 651635. Potency, µM (top dose mostly 56.7 µM), most hits filed as cytotoxic. S2 cells (HEK-293 line with an ATXN2-luciferase reporter) viability, CellTiter-Fluor protease fluorescence, 24 h. hit rate 0.49% among 400,000; also: nearly all actives have a fitted effect of over 40% in size
TGFb SMAD3 inh: TGF-b pathway inhibition. hit rate 1.2% among 410,000. HepG2 CAGA-GFP TGF-b/SMAD3 reporter, GFP fluorescence, 18 h; TGF-beta stimulated, 500 pg/mL final. AID 588855. Potency, µM (top dose mostly 46.1 µM), usual class: inhibitors; also: nearly all actives have a fitted effect of over 65% in size
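Using HEPG2 CAGA-GFP reporter cells at 1000 cells/well, we pinned test compounds, stimulated with recombinant TGF-beta (500 pg/mL final) and measured total well GFP after 18 h.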
ATXN2 expr inh: reduces ATXN2 reporter expression in HEK-293 cells | HEK-293 ATXN2-luciferase reporter, luminescence, 24 h | Potency, µM (highest dose often 57 µM), actives largely listed as inhibitors | hit rate 0.72% among 360,000 | AID 1745845; also: nearly all actives have a fitted effect of over 55% in size
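qHTS (up to 57 uM final) was run with 24 h compound exposure of reporter cells at 37 °C. Each well was multiplexed: SteadyGlo luminescence measured ATXN2-luciferase expression after a fluorogenic Gly-Phe-AFC viability readout (25 uM final).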
HepG2 viability: kills HepG2 cells in TGF-b inhibitor counter-screen; HepG2 CAGA-GFP viability, ATP luminescence, 18 h; Potency, µM (doses to about 46.1 µM), most hits filed as cytotoxic; hit rate 0.76% among 410,000; AID 588856
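HepG2 CAGA-GFP cells (1000/well, DMEM with 1% FBS) received compound, then TGF-beta at 500 pg/mL final, and were incubated 18 hours at 37 degrees C. Viability was read by CellTiter-Glo luminescence. Media-only wells were set as complete cell-killing and DMSO as no toxicity.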
TDP1 cell CPT: DT40-hTDP1 cell growth loss with CPT. hit rate 12% among 420,000. chicken DT40 Tdp1-/-;hTDP1 cells + 20 nM CPT, ATP luminescence, 48 h. Potency, µM (series often up to 46.2 µM), actives largely listed as inhibitors. AID 686979; also: nearly all actives have a fitted effect of over 55% in size
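Chicken DT40 Tdp1-/- cells complemented with human TDP1, 400 cells/well, exposed to compounds plus 20 nM camptothecin for at least 48 h at 37 C; viability read as ATP content by CellTiter-Glo luminescence.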
TDP1 cell noCPT: qHTS for Inhibitors of human tyrosyl-DNA phosphodiesterase 1 (TDP1): qHTS in cells in absence of CPT; DT40 Tdp1-/- hTDP1 cells, no CPT, ATP luminescence, 48 h; Potency, µM (doses to about 46.2 µM), most hits filed as inhibitors; hit rate 15% among 420,000; also: nearly all actives have a fitted effect of over 55% in size
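Chicken DT40 Tdp1-/- cells complemented with human TDP1, screened without camptothecin (DMSO vehicle only), 400 cells/well. Compounds pin-transferred, cells incubated at 37 °C for at least 48 hr. Growth read as ATP-dependent luminescence (CellTiter-Glo, 30 min at RT).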
Large screens that a line does not name were inactive. Calls follow the shape of the dose curve; as a rule, active = well fitted curve in the direction sought with a large enough effect; inconclusive = small, poorly fitted or top-dose-only effect, or another doubt; inactive = no such curve, though single readings can be large; an effect the other way counts as inactive or inconclusive.

Cc1ccc(/C=C/C(=O)c2ccc(C)cc2)cc1	TDP1 cell noCPT inconclusive
Cc1ccc(N(Cc2ccccc2)C(=O)c2cc(S(=O)(=O)N3CCOCC3)ccc2F)cc1	ATXN viability inconclusive, TDP1 cell CPT 18µM, TDP1 cell noCPT 7.3µM
CC[C@]1(c2ccccc2)C(=O)N(C(=O)OC)N1C(=O)OC	TGFb SMAD3 inh inconclusive, TDP1 cell CPT 21µM, TDP1 cell noCPT 16µM
CCN(CC)S(=O)(=O)c1cccc(-c2nnc(SCc3ncc(-c4ccccc4)o3)n2C)c1	TDP1 cell CPT inconclusive, TDP1 cell noCPT 18µM
CSCCC(NC(=O)c1ccc(Cl)cc1Cl)C(=O)NNC(=O)c1ccncc1 (stereo unspecified)	none
COCCCNc1nc(NCc2ccccc2OC)c2cnn(C)c2n1	TDP1 cell CPT inconclusive, TDP1 cell noCPT 23µM
Cc1cccc(NC(=O)C(=O)NNC(=O)c2ccc(C(C)(C)C)cc2)c1	TDP1 cell CPT inconclusive, TDP1 cell noCPT inconclusive
COc1ccccc1NC(=O)Cn1cc(S(=O)(=O)Cc2ccccc2)c2ccccc21	TDP1 cell CPT inconclusive, TDP1 cell noCPT inconclusive (no result: ATXN viability, ATXN2 expr inh)
CCOc1ccccc1N1CC(c2nc3ccccc3n2CCOc2ccccc2)CC1=O (stereo unspecified)	ATXN viability inconclusive, TGFb SMAD3 inh inconclusive
O=C(NCC1CC1)c1cccc2c1C(=O)c1ccc(-c3ccc(OC(F)(F)F)cc3)cc1S2(=O)=O	TDP1 cell CPT 13µM, TDP1 cell noCPT 23.1µM
CCc1ccc(/C=C2/C(=O)NC(=O)N2C(C)=O)cc1	none
Cc1ccc(S(=O)(=O)/N=C(\N)Nc2nc(C)c3cc(C)c(C)cc3n2)cc1	TDP1 cell CPT 23µM, TDP1 cell noCPT inconclusive
COC(=O)c1ccc(C2Nc3ccc(/C(C)=N/NC(=O)C(OC)c4ccccc4)cc3C3C=CCC32)cc1 (stereo unspecified)	TDP1 cell CPT 13µM, TDP1 cell noCPT 15µM
COc1ccc(N2C(=O)CC(Sc3n[nH]c(-c4ccccc4)n3)C2=O)cc1 (stereo unspecified)	ATXN viability inconclusive, TDP1 cell CPT 0.46µM, TDP1 cell noCPT 1.2µM
C1CN(CC2COC(CN3CCOCC3)CO2)CCO1 (stereo unspecified)	none
O=C(COc1ccc(C(=O)c2ccc(F)cc2)cc1)NCc1ccc(F)cc1	TGFb SMAD3 inh inconclusive, TDP1 cell CPT 3.26µM, TDP1 cell noCPT 4.61µM
Cc1ccccc1Cn1c(=O)n(CCc2ccccc2)c(=O)c2ccccc21	TDP1 cell CPT inconclusive, TDP1 cell noCPT inconclusive
CCc1nc2ccc(C(=O)NCc3ccc4c(c3)OCO4)cn2c1N(CCC(C)C)CCN(C)C	ATXN viability inconclusive, TGFb SMAD3 inh inconclusive, ATXN2 expr inh inconclusive, TDP1 cell CPT 21µM, TDP1 cell noCPT inconclusive
Cc1ccc(C(=O)Nc2ncccc2O)cc1S(=O)(=O)N1CCCCC1	none
COc1cccc(-c2ccc(O)c(CNCc3cccc4ccccc34)c2)n1	none (no result: TGFb SMAD3 inh, ATXN2 expr inh, HepG2 viability)
Cc1ccc([C@H]2C[C@@H](n3cc(COC(=O)c4ccccc4)nn3)[C@H](O)CN2C(=O)C2CCCCC2)cc1	TDP1 cell CPT inconclusive, TDP1 cell noCPT 21µM
Cc1cccc(NC(=O)C(C)Sc2nc3ccccc3c(=O)n2CCCN2CCOCC2)c1 (stereo unspecified)	ATXN viability inconclusive, TDP1 cell CPT 23µM
COC(=O)C1=C(C)NC(C)=C(C(=O)OC)C1C(=O)OCc1nnc(-c2ccccc2Cl)o1	ATXN viability inconclusive, TDP1 cell CPT inconclusive, TDP1 cell noCPT inconclusive
C=CCn1c(C)cc(C(=O)COC(=O)c2cncc(Br)c2)c1C	TDP1 cell CPT 18µM, TDP1 cell noCPT inconclusive
CCOC(=O)N1CCN(C(=O)c2cnn3c(C(F)F)cc(-c4ccc(C)cc4)nc23)CC1	TDP1 cell CPT inconclusive, TDP1 cell noCPT inconclusive
Nc1cc(N)cc(C(=O)c2ccccc2)c1	none
COc1ccccc1Oc1cc(C#N)c(C#N)cc1-n1nnc2ccccc21	TDP1 cell CPT 23µM, TDP1 cell noCPT 18µM
CCC(=O)Oc1ccc2c(c1)OC1(OC(C)=O)OC(C)CC1=C2C (stereo unspecified)	none (no result: ATXN viability)
Cc1c(N)nc([C@H](CC(N)=O)NC[C@H](N)C(N)=O)nc1C(=O)N[C@H](C(=O)N[C@H](C)[C@@H](O)[C@H](C)C(=O)N[C@H](C(=O)NCCc1nc(-c2nc(C(=O)NCCCCN=C(N)N)cs2)cs1)[C@@H](C)O)[C@@H](O[C@@H]1O[C@@H](CO)[C@@H](O)[C@H](O)[C@@H]1O[C@H]1O[C@H](CO)[C@@H](O)[C@H](OC(N)=O)[C@@H]1O)c1cnc[nH]1	ATXN viability inconclusive, TDP1 cell CPT 1.2µM, TDP1 cell noCPT 0.94µM (no result: TGFb SMAD3 inh, ATXN2 expr inh, HepG2 viability)
COc1cc(=O)n2c(c1C(=O)NC(C)c1ccco1)CCN(C(=O)c1ccnc(Cl)c1)CC2 (stereo unspecified)	none (no result: TGFb SMAD3 inh, ATXN2 expr inh, HepG2 viability)
CCc1cc(C(=O)NC2CCCc3c2cnn3-c2ccc(F)cc2F)no1 (stereo unspecified)	TDP1 cell CPT 20.6µM, TDP1 cell noCPT 18.4µM (no result: ATXN2 expr inh)
COc1ccc(NS(=O)(=O)c2ccc(C(=O)N3CCCCCC3)cc2)cc1	ATXN viability inconclusive, TGFb SMAD3 inh inconclusive, ATXN2 expr inh inconclusive, TDP1 cell CPT 10µM, TDP1 cell noCPT 8.2µM
COc1ccccc1NS(=O)(=O)c1ccc(C(=O)NCc2ccc(S(N)(=O)=O)cc2)cc1	TDP1 cell CPT inconclusive, TDP1 cell noCPT 15µM
O=C(O)c1ccc(CNC(=O)c2ccccc2NC(=O)c2ccc([N+](=O)[O-])cc2)cc1	ATXN viability inconclusive
COc1ccc(C2=CCN3CCCCC3C2)c(-c2ccc(OC)c(OC)c2)c1 (stereo unspecified)	ATXN viability inconclusive, TGFb SMAD3 inh inconclusive, TDP1 cell CPT inconclusive, TDP1 cell noCPT inconclusive
COc1ccc(C(=O)/C=C/c2ccc(OC)c(Cn3nnc4ccccc43)c2)cc1	TDP1 cell CPT 18µM, TDP1 cell noCPT 21µM
O=C(Cc1cccc(NC(=O)C2CCCN(C(=O)CCc3ccccc3)C2)c1)Nc1cccc(C(=O)N2CCCC2)c1 (stereo unspecified)	TDP1 cell CPT 18.4µM, TDP1 cell noCPT 23.1µM
COc1cc2c(cc1N)-c1ccc(N)cc1C2=O	ATXN viability inconclusive, TDP1 cell CPT inconclusive, TDP1 cell noCPT 16µM (no result: ATXN2 expr inh)
Cc1nc(-c2ccc(S(=O)(=O)NCc3ccc(OC(C)C)cc3)cc2)co1	TDP1 cell CPT inconclusive, TDP1 cell noCPT 25.9µM
CN(C)c1nc(N)nc(CSc2nnnn2-c2ccc(F)cc2)n1	none
O=C(CSc1c2c(nc3ccccc13)CCC2)Nc1ccc(F)cc1F	TGFb SMAD3 inh inconclusive, TDP1 cell CPT inconclusive, TDP1 cell noCPT inconclusive (no result: ATXN viability, ATXN2 expr inh)
COc1ccc(N2CCN(CCCNC(=O)CCC(=O)N3CCOc4ccc(Cl)cc43)CC2)cc1	TDP1 cell CPT inconclusive, TDP1 cell noCPT inconclusive
CCOc1ccc(N(CC(=O)Nc2ccc(OC)cc2)S(=O)(=O)c2c(C)noc2C)cc1	TDP1 cell noCPT inconclusive
O=C(O)C(Cc1ccccc1)NC(=O)C(Cc1ccccc1)NC(=O)C12CC3CC(CC(C3)C1)C2 (stereo unspecified)	none
N#Cc1nc(Cc2cccc3ccccc23)oc1NCc1ccc(F)cc1	TGFb SMAD3 inh inconclusive, ATXN2 expr inh inconclusive, TDP1 cell CPT inconclusive, TDP1 cell noCPT 21µM

Compound activity (PubChem)
